# Bioassay records as filed in PubChem BioAssay.
# A selection: hits, their analogues and other compounds. The true share with any hit is near 2.4%.
# TMEM16A inh = TMEM16A chloride channel inhibitors, primary screen, cell-based, HTS; normalized B-score (activity score, 25-100; higher = stronger inhibition) at 10 µM; AID 588511, 2011; 310,000 compounds, 1.2% hits; HEK293 TMEM16A/YFP iodide influx fluorescence, ionomycin;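 active means ratio plate-corrected score three or more library SD toward inhibition, starting fluorescence score within five deviations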;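 further: score derived from kinetic fluorescence span divided by baseline fluorescence per well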
# CHT PAM = CHT positive allosteric modulators, primary screen, cell-based, membrane potential dye, choline EC20 | B-score at 10 µM | AID 488977, 2010 | CHT-expressing cells; stronger effect = higher value; LV-AA mutant CHT in HEK293 cells | 310,000 compounds, 0.49% hits;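 active means initial fluorescence not abnormally high and integrated response B-score, plate-corrected, over 3 SD above library mean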
# Target sequence (Q9GZV3 whole entry, looked up): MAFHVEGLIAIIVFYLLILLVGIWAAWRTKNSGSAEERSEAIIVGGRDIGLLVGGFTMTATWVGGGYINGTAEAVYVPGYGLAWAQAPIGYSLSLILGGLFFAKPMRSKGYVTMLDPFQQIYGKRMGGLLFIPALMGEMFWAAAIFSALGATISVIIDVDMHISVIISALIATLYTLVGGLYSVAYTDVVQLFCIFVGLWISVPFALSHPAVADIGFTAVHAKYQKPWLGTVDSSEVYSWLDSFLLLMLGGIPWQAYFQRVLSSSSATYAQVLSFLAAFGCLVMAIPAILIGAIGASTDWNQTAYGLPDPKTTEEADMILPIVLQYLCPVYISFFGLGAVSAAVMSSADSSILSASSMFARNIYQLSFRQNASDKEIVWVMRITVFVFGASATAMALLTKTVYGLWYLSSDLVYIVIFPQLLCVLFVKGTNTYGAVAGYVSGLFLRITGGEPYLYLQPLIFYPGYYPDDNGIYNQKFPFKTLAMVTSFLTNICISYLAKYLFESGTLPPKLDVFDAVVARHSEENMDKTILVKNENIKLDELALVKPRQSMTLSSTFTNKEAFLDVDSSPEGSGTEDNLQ
# ANO1 activ = TMEM16A chloride channel activators or potentiators, primary screen, cell-based, HTS; HEK293 TMEM16A/YFP-H148Q/I152L, iodide quench fluorescence; stronger effect = lower value; B-score at 10 µM; 340,000 compounds, 0.3% hits; AID 623877, 2012;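 active means fluorescence-ratio B-score plate-corrected deviation score at least 3 library SD below zero, with starting fluorescence score within 5 deviations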;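 further: channel opened by trigger with iodide after compound preincubation; score built on the fluorescence ratio of max minus min over baseline; more negative score means more quench and so TMEM16A activation or potentiation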
# CHT block = inhibitors of human choline transporter CHT; CHT-expressing cells, membrane potential dye, choline response; stronger effect = lower value; 310,000 compounds, 0.86% hits; B-score at 10 µM; High affinity choline transporter 1 (Homo sapiens), Q9GZV3; AID 488975, 2010;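 active means B-score over 3 SD under the library average, and starting fluorescence ratio not unusually high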;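 further: choline stimulus applied at its EC90 after an EC20 pre-addition; B-score computed on integrated fluorescence ratio after choline addition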
# TMEM16A reconf = TMEM16A chloride channel inhibitors, confirmation, cell-based, re-confirmation; shares compounds with TMEM16A inh; HEK293 TMEM16A/YFP-H148Q, iodide quench fluorescence; ionomycin added to raise cell calcium; inhibition, % at 10 µM; 2,300 compounds, 39% hits; AID 652189, 2013;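 active means mean duplicate percent inhibition, scaled so buffer wells are 0 and the reference blocker 100, over three buffer SD above buffer mean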
# HEK293 Ca mobil = calcium mobilization in TMEM16A/YFP HEK293 cells, confirmation, counter-screen for TMEM16A inhibitor project. 2,300 compounds, 2% hits. AID 652231, 2013. Fluo4 calcium mobilization. shares compounds with TMEM16A inh. calcium response (% of ionomycin), % at 10 µM;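 active means duplicate-averaged calcium signal over 20% of the ionomycin maximum, relative to buffer baseline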;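 further: each well's signal is peak minus trough fluorescence divided by its pre-addition baseline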
# Parental YFP cnt = iodide YFP quench changes in parental YFP-HEK293, counter-screen for TMEM16A inhibitor project, cell-based; shares compounds with TMEM16A inh; 2,300 tested, under 10 active; YFP ratio F(max-min)/F0 at 10 µM; AID 652233, 2013; ionomycin;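 active means yellow fluorescent protein signal ratio exceeding the buffer control mean by over 5 SD of those controls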;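 further: ratio is mean of duplicate wells from kinetic YFP trace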
# ClC-1 inh = ClC-1 chloride channel inhibition, selectivity assay for TMEM16A inhibitor project, cell-based, voltage-dependent ClC-1 | CHO ClC-1-YFP, iodide influx fluorescence quench; iodide control reads 0, buffer control 100 | ratio percent, % at 10 µM | shares compounds with TMEM16A inh | 2,300 tested, under 10 active;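 active means duplicate-mean ratio percent above the mean of iodide-only control wells, which defines zero, plus 5 of their SD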;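 further: higher percent means stronger block of ClC-1 iodide influx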
# A number is an active result; – = inactive; · = no result given.
SMILES,TMEM16A inh,CHT PAM,ANO1 activ,CHT block,TMEM16A reconf,HEK293 Ca mobil,Parental YFP cnt,ClC-1 inh
O=C(CSc1ccc2nnc(-c3ccncc3)n2n1)Nc1nccs1,·,·,–,·,·,·,·,·
Cc1ccccc1-c1cc(C(=O)Nc2sc(C(=O)OC(C)C)c(C)c2C#N)c2ccccc2n1,25,–,–,–,68%,–,–,–
COc1cccc2c1C(=O)C=C(C)C2=O,25,–,–,–,–,24.5%,–,–
COC(=O)CN1CCN(C(=O)c2ccco2)CC1,–,–,–,–,·,·,·,·
CC(C)(Oc1ccc(Cl)cc1)C(=O)OCn1nnc2ccccc2c1=O,100,–,–,–,–,32%,–,–
CC(C)(NO)/C(=N/O)c1cccs1,25,–,–,–,–,–,–,–
COC(=O)c1c(NS(=O)(=O)Cc2ccccc2)sc2c1CCCC2,–,–,–,–,·,·,·,·
CC(C)(C)NS(=O)(=O)c1ccc(NC(=O)Cc2ccccc2[N+](=O)[O-])cc1,–,–,–,–,·,·,·,·
COc1cc(OC)c(OC)cc1/C=C1/Cc2ccccc2C1=O,–,–,–,–,–,28.0%,–,–
Cc1cc(C)c(OCC(=O)Nc2ccccc2N2CCOCC2)c(C)c1,100,–,–,–,37%,–,–,–
COc1cc(/C=C2\SC(=S)N(NC(=O)c3cccnc3)C2=O)ccc1O,–,–,–,–,·,·,·,·
CCOc1c(Cl)cc(C(=O)Nc2ccccc2C(=O)O)cc1Cl,100,–,–,–,50%,–,–,–
Cc1ccc(C)c(NC(=O)C2CCN(C(=O)c3cccs3)CC2)c1,–,–,–,–,·,·,·,·
CC(C)N(C)C(=O)c1ccc(OC2CCN(CCc3ccccc3)CC2)cc1,–,–,–,–,·,·,·,·
COc1ccc(C)cc1-n1nnnc1SCc1cc(=O)n2cc(C)ccc2n1,25,–,–,–,–,–,–,–
O=C(CCc1ccccc1)Nc1ccccc1F,100,–,–,–,–,–,–,–
Cc1nn(S(=O)(=O)c2cccs2)c(C)c1Sc1ccc([N+](=O)[O-])cc1,100,–,–,–,44%,–,–,–
CC1(C)Cc2nc(Cl)c(C(N)=O)cc2CO1,–,–,–,–,·,·,·,·
O=S(=O)(c1ccccc1)c1ccc(N2CCCCCC2)cc1,–,–,–,–,·,·,·,·
CCCOc1ccc(Cn2cnc3ccccc32)cc1,25,–,–,–,17.0%,–,–,–
Cc1ccc(C(=O)CSc2nnc(COc3cccc(C)c3)o2)cc1,100,–,–,–,–,–,–,–
CC(C)OCCCn1c(SC(C)C(=O)NCC2CCCO2)nc2cc(Cl)ccc2c1=O (stereo unspecified),–,–,–,–,·,·,·,·
CC(C)CC(=O)Nc1nc2ccc(S(C)(=O)=O)cc2s1,–,–,–,–,·,·,·,·
Cc1cccc(Oc2cnn(C(C)(C)C)c(=O)c2Cl)c1,25,–,–,–,–,–,–,–
CCS(=O)(=O)c1ccc2oc(SCC(=O)NC3CCCC(C)C3C)nc2c1 (stereo unspecified),–,–,–,–,·,·,·,·
Cc1ccc(NC(=O)c2ccc(NS(=O)(=O)/C=C/c3ccccc3)cc2)nc1,–,–,–,–,·,·,·,·
O=S(=O)(Nc1nc2ccccc2nc1Nc1ccc(N2CCOCC2)cc1)c1cc(Cl)ccc1Cl,100,–,–,–,41.5%,26.5%,–,–
CCN(CC)C(=O)c1sc2nc(-c3cccs3)cc(-c3cccs3)c2c1N,–,–,–,–,–,–,–,–
